From PubChem BioAssay (Tox21)
Results filed as inconclusive are left out. Entries that show only a call come without a potency. Activity calls are given as the source filed them. Unless noted, calls come from the whole dose curve; as a rule, active = well fitted curve in the direction sought with a large enough effect in the repeat runs; inconclusive = weak or mixed curves; inactive = no such curve, though single readings can be large; an effect the other way counts as inactive or inconclusive.

Experiments:
[1] = qHTS assay to identify small molecule antagonists of the thyroid receptor (TR) signaling pathway - cell viability counter screen (AID 743064); note: nearly all actives have a fitted effect of over 50% in size
How it was run: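 Rat GH3 pituitary tumor cells stably expressing two TR response elements driving luciferase were plated, rested 4 h, then dosed with library compounds and T3 (1 nM final). After 23.5 h at 37 °C, CellTiter-Fluor was added for 30 min and fluorescence recorded.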

[2] = qHTS assay to identify small molecule antagonists of the thyroid receptor (TR) signaling pathway (AID 743065); note: series mostly up to about 70 µM; nearly all actives have a fitted effect of over 55% in size
How it was run: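 GH3.TRE-Luc rat pituitary cells carrying two TR response elements driving luciferase were plated for 4 h, given compound plus 1 nM T3 (final), and incubated 23.5 h at 37 C. ONE-Glo luminescence measured reporter inhibition; CellTiter-Fluor fluorescence tracked cytotoxicity.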

[3] = test system: thyroid hormone receptor (rat, GH3 cells); test: qHTS assay to identify small molecule agonists of the thyroid receptor (TR) signaling pathway (AID 743066; calls by dose curve)
[4] = molecular target: Estrogen receptor (Homo sapiens) (UniProt P03372); test: qHTS assay to identify small molecule antagonists of the estrogen receptor alpha (ER-alpha) signaling pathway (AID 743069; active = well fitted curve in the direction sought with a large enough effect in the signal ratio in the repeat runs, not every such curve was filed as active; the % refers to the signal ratio)
Sequence of Estrogen receptor (Homo sapiens) (P03372 whole entry, looked up): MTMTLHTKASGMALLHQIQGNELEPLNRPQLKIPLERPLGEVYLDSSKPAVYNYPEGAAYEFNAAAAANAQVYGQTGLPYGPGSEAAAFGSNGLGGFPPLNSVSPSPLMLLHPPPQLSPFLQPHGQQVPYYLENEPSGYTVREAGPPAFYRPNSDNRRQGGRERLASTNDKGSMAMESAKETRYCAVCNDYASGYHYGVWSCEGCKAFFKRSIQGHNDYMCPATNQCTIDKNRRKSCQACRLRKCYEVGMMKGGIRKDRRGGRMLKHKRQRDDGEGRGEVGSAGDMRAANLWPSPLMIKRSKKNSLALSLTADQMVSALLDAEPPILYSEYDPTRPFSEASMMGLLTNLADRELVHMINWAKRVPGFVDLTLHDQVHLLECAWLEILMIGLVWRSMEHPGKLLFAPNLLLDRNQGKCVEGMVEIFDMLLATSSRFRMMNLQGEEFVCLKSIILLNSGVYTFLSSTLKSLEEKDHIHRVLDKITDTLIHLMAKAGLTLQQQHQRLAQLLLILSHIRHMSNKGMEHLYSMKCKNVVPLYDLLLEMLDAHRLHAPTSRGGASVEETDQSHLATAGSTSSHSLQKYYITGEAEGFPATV
How it was run: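 A 17beta-estradiol challenge was applied right after compound transfer to ER-alpha-UAS-bla HEK293 cells previously kept in charcoal-stripped serum. Plates stood 18 hr at 37C and 5% CO2; fluorescence was read following 2 hr FRET substrate loading at room temperature.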

[5] = qHTS assay to identify small molecule antagonists of the estrogen receptor alpha (ER-alpha) signaling pathway - cell viability counter screen (AID 743074; calls by dose curve;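 note: HEK293 cells carrying ER-alpha-UAS-bla reporter stimulated with 17beta-estradiol; nearly all actives have a fitted effect of over 45% in size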)
[6] = molecular target: Estrogen receptor (Homo sapiens) (UniProt P03372); test: qHTS assay to identify small molecule agonists of the estrogen receptor alpha (ER-alpha) signaling pathway (AID 743075; calls by dose curve;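 note: HEK293 GripTite cells with ER-alpha and UAS-driven beta-lactamase reporter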)
[7] = molecular target: Estrogen receptor (Homo sapiens) (UniProt P03372); test: qHTS assay to identify small molecule agonists of the estrogen receptor alpha (ER-alpha) signaling pathway using the BG1 cell line (AID 743079); note: nearly all actives have a fitted effect of over 20% in size; note: potency is the fitted concentration of half-maximal effect
[8] = qHTS assay to identify small molecule antagonists of the estrogen receptor alpha (ER-alpha) signaling pathway using the BG1 cell line (AID 743080; calls by dose curve;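 note: BG1 cells stimulated with 17beta-estradiol alongside compound; series mostly up to about 70 µM; nearly all actives have a fitted effect of over 25% in size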)
How it was run: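 Quantitative HTS on the Tox21 10K library: BG1 cells with endogenous ER-alpha and ERE-luciferase reporter, 17beta-estradiol stimulation, 21.5 h compound exposure, luminescence endpoint with parallel fluorescence cytotoxicity counter-read.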

[9] = qHTS assay to identify small molecule antagonists of the estrogen receptor alpha (ER-alpha) signaling pathway using the BG1 cell line - cell viability counter screen (AID 743081);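 note: compound given together with 17beta-estradiol as the ER stimulus; series mostly up to about 70 µM; nearly all actives have a fitted effect of over 45% in size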
Aromatase (Homo sapiens) = Aromatase (Homo sapiens) (UniProt P11511); test: qHTS assay to identify aromatase inhibitors (AID 743083); note: series mostly up to about 70 µM; nearly all actives have a fitted effect of over 55% in size
Sequence of Aromatase (Homo sapiens) (P11511 whole entry, looked up): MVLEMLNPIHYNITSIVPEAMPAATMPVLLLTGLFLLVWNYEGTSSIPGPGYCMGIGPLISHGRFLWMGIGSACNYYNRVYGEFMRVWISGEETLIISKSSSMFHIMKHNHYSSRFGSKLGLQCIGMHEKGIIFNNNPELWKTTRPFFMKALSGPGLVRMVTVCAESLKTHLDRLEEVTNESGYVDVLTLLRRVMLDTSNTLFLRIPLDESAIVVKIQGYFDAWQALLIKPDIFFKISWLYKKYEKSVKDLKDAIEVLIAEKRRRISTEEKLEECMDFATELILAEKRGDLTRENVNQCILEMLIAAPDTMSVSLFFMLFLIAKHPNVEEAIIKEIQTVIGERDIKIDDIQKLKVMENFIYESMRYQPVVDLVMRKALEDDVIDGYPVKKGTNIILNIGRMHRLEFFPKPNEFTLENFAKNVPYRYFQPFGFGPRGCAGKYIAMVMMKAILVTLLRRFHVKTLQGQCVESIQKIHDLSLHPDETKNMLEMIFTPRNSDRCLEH

SMILES: CCN(CC)C(=O)c1ccc(O)c(OC)c1
- Potency [1]: inactive
- Potency [2]: inactive
- Potency [3]: inactive
- Potency [4]: inactive
- outcome [5]: inactive
- Potency [6]: inactive
- Potency [7]: inactive
- Potency [8]: inactive
- outcome [9]: inactive
- Potency (Aromatase (Homo sapiens)): inactive

SMILES: CC(C)(C)OC(=O)N1C[C@@H](F)C[C@H]1C(=O)O
- Potency [1]: inactive
- Potency [2]: inactive
- Potency [3]: inactive
- Potency [4]: inactive
- outcome [5]: inactive
- Potency [6]: inactive
- Potency [7]: inactive
- Potency [8]: inactive
- outcome [9]: inactive
- Potency (Aromatase (Homo sapiens)): inactive

SMILES: Oc1cc(O)c2c(c1)O[C@H](c1ccc(O)c(O)c1)[C@H](O)C2
- Potency [1]: inactive
- Potency [2]: inactive
- Potency [3]: inactive
- Potency [4]: inactive
- outcome [5]: inactive
- Potency [6]: inactive
- Potency [7]: inactive
- Potency [8]: inactive
- outcome [9]: inactive
- Potency (Aromatase (Homo sapiens)): inactive

SMILES: NC(=O)c1ncn([C@@H]2O[C@H](CO)[C@@H](O)[C@H]2O)c1O
- Potency [1]: inactive
- Potency [2]: inactive
- Potency [3]: inactive
- Potency [4]: inactive
- outcome [5]: inactive
- Potency [6]: inactive
- Potency [7]: inactive
- Potency [8]: inactive
- outcome [9]: inactive
- Potency (Aromatase (Homo sapiens)): inactive

SMILES: O=C1OC(=O)c2cc([N+](=O)[O-])ccc21
- Potency [1]: inactive
- Potency [2]: inactive
- Potency [3]: inactive
- Potency [4]: inactive
- outcome [5]: inactive
- Potency [6]: inactive
- Potency [7]: inactive
- Potency [8]: inactive
- outcome [9]: inactive
- Potency (Aromatase (Homo sapiens)): inactive

SMILES: C[N+](C)(C)CC[N+]1(C)Cc2c(Cl)c(Cl)c(Cl)c(Cl)c2C1
- Potency [1]: inactive
- Potency [2]: inactive
- Potency [3]: inactive
- Potency [4]: inactive
- outcome [5]: inactive
- Potency [6]: inactive
- Potency [7]: inactive
- Potency [8]: inactive
- outcome [9]: inactive
- Potency (Aromatase (Homo sapiens)): inactive

SMILES: CCCCCCCCCCCCCCCCCC(=O)OCCCCCCCCCCCCCC(C)C
- Potency [1]: inactive
- Potency [2]: inactive
- Potency [3]: inactive
- Potency [4]: inactive
- outcome [5]: inactive
- Potency [6]: inactive
- Potency [7]: 56.4 µM (active)
- Potency [8]: inactive
- outcome [9]: inactive
- Potency (Aromatase (Homo sapiens)): inactive

SMILES: COCCOC(=O)CC#N
- Potency [1]: inactive
- Potency [2]: inactive
- Potency [3]: inactive
- Potency [4]: inactive
- outcome [5]: inactive
- Potency [6]: inactive
- Potency [7]: inactive
- Potency [8]: inactive
- outcome [9]: inactive
- Potency (Aromatase (Homo sapiens)): inactive

SMILES: O=C1C(CCS(=O)c2ccccc2)C(=O)N(c2ccccc2)N1c1ccccc1 (stereo not drawn)
- Potency [1]: inactive
- Potency [2]: inactive
- Potency [3]: inactive
- Potency [4]: inactive
- outcome [5]: inactive
- Potency [6]: inactive
- Potency [7]: inactive
- Potency [8]: inactive
- outcome [9]: inactive
- Potency (Aromatase (Homo sapiens)): inactive

SMILES: O=[N+]([O-])c1ccc(Oc2ccc([N+](=O)[O-])cc2)cc1
- Potency [1]: inactive
- Potency [2]: inactive
- Potency [3]: inactive
- Potency [4]: inactive
- outcome [5]: inactive
- Potency [6]: inactive
- Potency [7]: inactive
- Potency [8]: inactive
- outcome [9]: inactive
- Potency (Aromatase (Homo sapiens)): inactive

SMILES: NC(=O)c1c(Cl)cccc1Cl
- Potency [1]: inactive
- Potency [2]: inactive
- Potency [3]: inactive
- Potency [4]: inactive
- outcome [5]: inactive
- Potency [6]: inactive
- Potency [7]: inactive
- Potency [8]: inactive
- outcome [9]: inactive
- Potency (Aromatase (Homo sapiens)): inactive

SMILES: O=C(O)C(O)[C@H](O)[C@@H](O)[C@H](O)[C@H](O)CO (stereo partly drawn)
- Potency [1]: inactive
- Potency [2]: inactive
- Potency [3]: inactive
- Potency [4]: inactive
- outcome [5]: inactive
- Potency [6]: inactive
- Potency [7]: inactive
- Potency [8]: inactive
- outcome [9]: inactive
- Potency (Aromatase (Homo sapiens)): inactive

SMILES: CC(C)=CC(=O)O
- Potency [1]: inactive
- Potency [2]: inactive
- Potency [3]: inactive
- Potency [4]: inactive
- outcome [5]: inactive
- Potency [6]: inactive
- Potency [7]: 54.5 µM (active)
- Potency [8]: inactive
- outcome [9]: inactive
- Potency (Aromatase (Homo sapiens)): inactive

SMILES: Cc1ncc(CSSCc2cnc(C)c(O)c2CO)c(CO)c1O
- Potency [1]: inactive
- Potency [2]: inactive
- Potency [3]: inactive
- Potency [4]: inactive
- outcome [5]: inactive
- Potency [6]: inactive
- Potency [7]: inactive
- Potency [8]: inactive
- outcome [9]: inactive
- Potency (Aromatase (Homo sapiens)): inactive

SMILES: OCCN1C[C@H](O)[C@@H](O)[C@H](O)[C@H]1CO
- Potency [1]: inactive
- Potency [2]: inactive
- Potency [3]: inactive
- Potency [4]: inactive
- outcome [5]: inactive
- Potency [6]: inactive
- Potency [7]: inactive
- Potency [8]: inactive
- outcome [9]: inactive
- Potency (Aromatase (Homo sapiens)): inactive

SMILES: COC[C@H](c1ccc(C(F)(F)F)cc1)N1CCN(C2(C)CCN(C(=O)c3c(C)ncnc3C)CC2)C[C@H]1C
- Potency [1]: inactive
- Potency [2]: inactive
- Potency [3]: inactive
- Potency [4]: inactive
- outcome [5]: inactive
- Potency [6]: inactive
- Potency [7]: inactive
- Potency [8]: inactive

SMILES: Nc1ccc2cc(S(=O)(=O)O)ccc2c1
- Potency [1]: inactive
- Potency [2]: inactive
- Potency [3]: inactive
- Potency [4]: inactive
- outcome [5]: inactive
- Potency [6]: inactive
- Potency [7]: inactive
- Potency [8]: inactive
- outcome [9]: inactive
- Potency (Aromatase (Homo sapiens)): inactive

SMILES: NCCN1CCNC1=O
- Potency [1]: inactive
- Potency [2]: inactive
- Potency [3]: inactive
- Potency [4]: inactive
- outcome [5]: inactive
- Potency [6]: inactive
- Potency [7]: inactive
- Potency [8]: inactive
- outcome [9]: inactive
- Potency (Aromatase (Homo sapiens)): inactive

SMILES: CCCOc1ccccc1-c1nc2n[nH]nc2c(=O)[nH]1
- Potency [1]: inactive
- Potency [2]: inactive
- Potency [3]: inactive
- Potency [4]: inactive
- outcome [5]: inactive
- Potency [6]: inactive
- Potency [7]: inactive
- Potency [8]: inactive
- outcome [9]: inactive
- Potency (Aromatase (Homo sapiens)): inactive

SMILES: CCCCCCCCN(C)CCCCCCCC
- Potency [1]: inactive
- Potency [2]: inactive
- Potency [3]: inactive
- Potency [4]: inactive
- outcome [5]: inactive
- Potency [6]: inactive
- Potency [7]: inactive
- Potency [8]: inactive
- outcome [9]: inactive
- Potency (Aromatase (Homo sapiens)): inactive

SMILES: COC(=O)c1ccc(C(=O)OC)c(C(=O)OC)c1
- Potency [1]: inactive
- Potency [2]: inactive
- Potency [3]: inactive
- Potency [4]: inactive
- outcome [5]: inactive
- Potency [6]: inactive
- Potency [7]: inactive
- Potency [8]: inactive
- outcome [9]: inactive
- Potency (Aromatase (Homo sapiens)): inactive

SMILES: CC(C)[N+](C)(C)CC(O)COc1cccc2ccccc12 (stereo not drawn)
- Potency [1]: inactive
- Potency [2]: inactive
- Potency [3]: inactive
- Potency [4]: inactive
- outcome [5]: inactive
- Potency [6]: inactive
- Potency [7]: inactive
- Potency [8]: inactive
- outcome [9]: inactive
- Potency (Aromatase (Homo sapiens)): inactive

SMILES: NC(N)=NS(=O)(=O)c1ccc(N)cc1
- Potency [1]: inactive
- Potency [2]: inactive
- Potency [3]: inactive
- Potency [4]: inactive
- outcome [5]: inactive
- Potency [6]: inactive
- Potency [7]: inactive
- Potency [8]: inactive
- outcome [9]: inactive
- Potency (Aromatase (Homo sapiens)): inactive

SMILES: CC(C)CCOC(=O)CC(C)C
- Potency [1]: inactive
- Potency [2]: inactive
- Potency [3]: inactive
- Potency [4]: inactive
- outcome [5]: inactive
- Potency [6]: inactive
- Potency [7]: inactive
- Potency [8]: inactive
- outcome [9]: inactive
- Potency (Aromatase (Homo sapiens)): inactive
